Compound activity as filed in PubChem.
eIF4H FP inh = inhibitors of RNA binding by human eIF4H. 290,000 compounds, 0.94% hits. inhibition, % at 35 µM. Q15056. eIF4H fluorescence polarization binding assay;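 further: calls also rest on retests at 20 µM and on dose response follow-up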
PABP polyA inh = PABP-poly(A) binding inhibition; P11940; PABP-poly(A) RNA binding, fluorescence polarization; inhibition, % at 35 µM; 290,000 compounds, 1% hits; AID 2014;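 further: calls also rest on retests at 20 µM and on dose response follow-up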
eIF4E 4G PPI = inhibitors of eIF4E and eIF4G interaction in translation initiation; AID 782; TR-FRET eIF4E-eIF4GI(517-606) binding, 2 h; P63073+Q04637; inhibition, % at 21.7 µM; 220,000 compounds, 0.37% hits;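 active means inhibition above about 30%, limit read from the data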
PERK inhibitor = human PERK inhibition, primary cell-based screen; Q9NZJ5; CHO PERK-DD fusion, SEAP luminescence translation reporter; inhibition, % at 5.6 µM; 220,000 compounds, 0.17% hits;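 active means inhibition above the mean inhibition of all tested compounds plus 3 SD, set separately per screening campaign, cut at about 2.9% in these data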;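 further: PERK kinase domain activated by AP20187 dimerizer at 100 nM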
MLLE-PAM2 inh = inhibitors of microRNA-mediated deadenylation, human PABP1 MLLE binding; P11940; GST-MLLE / FITC-PAM2 fluorescence polarization; inhibition, % at 20 µM; 360,000 compounds, 0.36% hits; AID 588489; in the data active means inhibition above about 35%, passing the limit was not always enough
Each line names hits and unclear results; the compound was inactive in the other large screens; [ ] = another dose, or the depositor's remark. Shown are actives, neighbours in structure and some others; about 1.6% of the full set was active somewhere. Unless noted, how the calls were made is not given here.

CC(=O)c1cccc(NC(=S)NC(=O)c2ccc(Br)cc2)c1	MLLE-PAM2 inh 41.1
COc1cc(/C=C2\CC/C(=C\c3cc(OC)c(O)c(OC)c3)C2=O)cc(OC)c1O	eIF4E 4G PPI 40.0[fluorescence artefact?]
CCc1cc2c(=O)nc3n(c2s1)Cc1ccccc1/C3=C(/O)c1ccc(F)cc1	eIF4H FP inh 71, PABP polyA inh 80
Cc1ccc2cc(C)c3nnc(SCc4ccc(C(=O)O)cc4)n3c2c1C	eIF4E 4G PPI 97
COC(=O)/C(=C/c1ccco1)NC(=O)c1ccccc1	none
ON=Cc1cccn1-c1ccccc1	none
Cc1cc(Cl)ccc1NC(=S)Nc1cccnc1	MLLE-PAM2 inh 38
C[C@@H]1CCC2[C@](C)(CO)[C@@H](O)CC[C@]2(C)[C@@]12CCC(CO)(CCO)O2 (stereo partly specified)	none (no result: eIF4E 4G PPI, PERK inhibitor)
COc1ccc(O)c(C(=O)c2cc(SCC(=O)O)c3nc4sc5c(c4c(=O)n3c2)CCCC5)c1	eIF4H FP inh 81, PABP polyA inh 80, eIF4E 4G PPI 39
Cc1ccc(C2C(C#N)=C(N)Oc3n[nH]c(-c4ccccc4)c32)o1 (stereo unspecified)	none
COc1ccc(CNC(=O)COC(=O)c2ccc3ccccc3n2)cc1	none (no result: eIF4H FP inh, PABP polyA inh, eIF4E 4G PPI, PERK inhibitor)
S=c1[nH]nc(C2CCCCC2)n1/N=C/c1ccccn1	none
O=C(Oc1cccc2c(=O)[nH]ccc12)c1ccccc1	none
Cc1cc(C(=O)COc2cccnc2[N+](=O)[O-])c(C)n1Cc1cccs1	eIF4H FP inh 106
CCCC(C)c1nnc(NC(=O)CS(=O)(=O)Cc2ccccc2)s1 (stereo unspecified)	none
CC(Sc1nnc(-c2ccco2)n1C)C(=O)Nc1ccc(N2CCOCC2)cc1 (stereo unspecified)	none (no result: eIF4H FP inh, PABP polyA inh, eIF4E 4G PPI, PERK inhibitor)
CC(C)N(CC(N)=O)c1ccc(S(=O)(=O)N2CCCC2)cn1	none (no result: eIF4H FP inh, PABP polyA inh, eIF4E 4G PPI, PERK inhibitor)
Cc1sc(N)nc1C12CC3CC(CC(C3)C1)C2	none
Cc1cc(C(F)(F)F)nc(SCC(=O)NC2=NC(=O)C(C)S2)n1 (stereo unspecified)	MLLE-PAM2 inh 44
Cc1ccc(Oc2nc3c(C)cccn3c(=O)c2/C=C(\C#N)C(N)=O)cc1	eIF4E 4G PPI 41
O=C1/C(=C\c2ccc(O)c(O)c2)C(c2ccccc2)=NN1c1ccccc1	PABP polyA inh 41
CC(=O)c1ccc(NC(=O)CSc2nnc(C3CC3)n2C2CC2)cc1	none (no result: eIF4H FP inh, PABP polyA inh, eIF4E 4G PPI, PERK inhibitor)
CCN1C(=O)[C@H]2[C@H]3CN=C(SCC(=O)c4ccccc4)N3[C@@](C)(C(=O)OC)[C@H]2C1=O	MLLE-PAM2 inh 45 (no result: eIF4H FP inh, PABP polyA inh, eIF4E 4G PPI, PERK inhibitor)
Cc1c2c(=O)n(-c3nc4ccccc4s3)nc-2cc(O)n1Cc1ccccc1	eIF4H FP inh 59.7, PABP polyA inh 50.4, eIF4E 4G PPI 32.3
O=c1cccccc1NN=C1CCCCC1	eIF4H FP inh 82, PABP polyA inh 62
Cc1cccc(C)c1Nc1n[nH]c(=S)s1	none (no result: eIF4H FP inh, PABP polyA inh, eIF4E 4G PPI, PERK inhibitor)
C[C@]12c3[nH]c4ccccc4c3CCN1C(=O)C(CC(=O)NCc1ccco1)C[C@@H]2C(=O)N1CCCCC1 (stereo partly specified)	none (no result: eIF4H FP inh, PABP polyA inh, eIF4E 4G PPI, PERK inhibitor)
C#CCOCCOCCOCCNc1nc(OC)nc(N2CCN(C(=O)[C@H](CCCCN)n3cc(C(N)CO)nn3)CC2)n1 (stereo partly specified)	eIF4H FP inh 60, PABP polyA inh 52 (no result: PERK inhibitor, MLLE-PAM2 inh)
Cc1cn([C@H]2C[C@H](O)[C@@H](/C=C/C(=O)NCCc3ccc4ccccc4c3)O2)c(=O)[nH]c1=O	none (no result: eIF4H FP inh, PABP polyA inh, eIF4E 4G PPI, PERK inhibitor)
C/C=C(/C)C(=O)Nc1cccc(C2=NOC3(C2)C[C@@H](C(N)=O)N(C(=O)CC(c2ccccc2)c2ccccc2)C3)c1 (stereo partly specified)	none (no result: PERK inhibitor)
COc1ccc(-c2cnc3ccccc3n2)cc1NC(=O)CNC(=O)c1ccccc1	none (no result: eIF4E 4G PPI, PERK inhibitor)
O=C(CSc1nc2c(sc3ccccc32)c(=O)n1CCc1ccccc1)NCc1ccco1	none
O=[N+]([O-])c1cccc(-c2nc(-c3ccccc3)no2)c1	none
COc1ccc(C(C)(O)c2nc(-c3ccc(F)c(Cl)c3)cs2)cc1 (stereo unspecified)	none (no result: eIF4H FP inh, PABP polyA inh, eIF4E 4G PPI, PERK inhibitor)
CCOC(=O)c1sc(=S)n(-c2cc(F)ccc2F)c1N	none
NC(=O)Cn1c(=O)n(Cc2ccco2)c(=O)c2c3c(sc21)CCCCC3	eIF4H FP inh 98, PABP polyA inh 50
c1ccc(CCNc2nc3ccccc3n3nnnc23)cc1	none
O=C(N/N=C/c1cn(Cc2cccc(F)c2)c2ccccc12)c1cc(O)cc(O)c1	eIF4H FP inh 100, PABP polyA inh 89 (no result: eIF4E 4G PPI, PERK inhibitor)
COCCOC(=O)C(CC(=O)O)NCc1ccco1 (stereo unspecified)	PERK inhibitor 4.0
Cc1ccc(S(=O)(=O)c2cc3c(=O)n4ccccc4nc3n(Cc3ccco3)c2=N)cc1	eIF4H FP inh 78, PABP polyA inh 83
O=C(Cc1cccc2ccccc12)NC(NC(=S)Nc1ccccc1Cl)C(Cl)(Cl)Cl (stereo unspecified)	MLLE-PAM2 inh 45.9
COc1ccc(N=C2NN=C(c3c(C)[nH]c4ccccc34)CS2)cc1	none
COC(=O)c1sccc1NC(=O)Nc1ccc(OC)cc1OC	none (no result: eIF4E 4G PPI, PERK inhibitor)
O=P(OCC1CC1)(c1ccccc1)c1ccccc1	PABP polyA inh 122
O=S(=O)(c1ccc(=S)[nH]c1)N1CCOCC1	MLLE-PAM2 inh 46.0 (no result: eIF4H FP inh, PABP polyA inh, eIF4E 4G PPI, PERK inhibitor)
CC(C)N(Cc1nc(-c2ccccc2)no1)C(=O)COc1ccccc1	eIF4E 4G PPI 62
CCOC(=O)/C(C#N)=C/c1ccc(N2CCN(C)CC2)cc1	eIF4H FP inh active
CN1CCc2c(sc3c2C(=O)NC(c2cccs2)N3)C1 (stereo unspecified)	eIF4H FP inh inconclusive
O=C(O)CN1C(=O)/C(=C/c2ccc(SCc3ccccc3)o2)SC1=S	eIF4H FP inh 60, PABP polyA inh active
Cc1cccc(C)c1NC(=S)Nc1ccc(F)cc1	MLLE-PAM2 inh 44
CC(C)OC(=O)c1ccc(OC(=O)c2cccnc2)cc1	none
CC(=O)Oc1cccc(C2C3=C(CC(C)(C)CC3=O)Nc3ccccc3N2C(C)=O)c1 (stereo unspecified)	none (no result: eIF4E 4G PPI, PERK inhibitor)
O=C(NNc1ccc(Cl)cc1)c1sccc1Cl	MLLE-PAM2 inh 42
Cc1ccc(C2C(C(=O)c3cccs3)=C(O)C(=O)N2c2ccc(S(N)(=O)=O)cc2)cc1 (stereo unspecified)	none
Cc1cccc(C)c1NC(=O)CCCN1CC(C)OC(C)C1 (stereo unspecified)	PERK inhibitor 3.2
O=[N+]([O-])c1ccc(-c2ccc(/C=N/c3c(-c4ccco4)nc4ccccn34)o2)cc1	eIF4H FP inh inconclusive, PABP polyA inh 60
Cc1noc(NS(=O)(=O)c2ccc(N3Cc4ccccc4C3=O)cc2)c1C	PERK inhibitor 3.1
CC(C)Oc1ccc(CCC(=O)NNC(=O)CCC(=O)O)cc1	PERK inhibitor 3.1
CCC(c1nnnn1CC1CCCO1)N(CCCO)Cc1cc2cccc(C)c2[nH]c1=O (stereo unspecified)	none
CC(C)(C)c1cc(-c2csc(Nc3ccccc3)[n+]2Cc2ccc(C(=O)O)cc2)cc(C(C)(C)C)c1O	eIF4H FP inh 52, PABP polyA inh 5.2
CCOC(=O)/C=C1\SCC(=O)N1CC(=O)NC1CCCCC1	none
O=C(O)c1ccc(S(=O)(=O)Nc2ccc3c(c2)OCCO3)cc1	none (no result: eIF4E 4G PPI, PERK inhibitor)
CCCS(=O)(=O)N1CCN(CCCc2ccccc2)CC1	none
